Assay [1] in a line: Cellular Toxicity (caspase-3) Hek293 (AID 664).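 Note: cells exposed to compound for 16 h at 37 °C before readout.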 An outline of the steps:
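Apoptosis readout: Caspase-Glo 3/7 signal in human HEK293 cells following 16-hour compound incubation. Responses scaled between DMSO baseline and 100 uM tamoxifen.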

Assay [2] is described as follows: Cellular Toxicity (caspase-3) N2a (AID 665).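 Note: compound exposure lasted 16 h at 37 °C before readout.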 An outline of the steps: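 Concentration-response qHTS: compound-induced caspase-3/7 luminescence in N2a cells (16 h, 37 °C), relative to DMSO and 10 uM staurosporine controls; AC50 obtained using the standard Hill equation.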
Assay [3] in a line: Cell Viability - LYMP1-002 - Assay at 24 hr (AID 993). Note: % is set by controls: 0 for no effect and ±100 for the full control effect. The method in brief:
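Viability was judged from intracellular ATP using a luciferase read-out, following a 24-hour compound incubation at 37 C of lymphoblastoid cells seeded at 2500 per well. Concentration-response data were fitted to the Hill equation for AC50.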

For assay [4], the target named is Glucocorticoid receptor (Homo sapiens) (UniProt P04150). Description: qHTS assay for small molecule agonists of glucocorticoid receptor signaling (AID 588532; active = well fitted curve in the direction sought with a large enough effect in the signal ratio, with a control signal flat; the % refers to the signal ratio;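 note: 100% = dexamethasone at 0.1 µM and 0% = DMSO only wells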). The conditions noted are these: HeLa MMTV-bla, beta-lactamase ratio, agonist, 18 h; stronger effect = higher value; percent of dexamethasone control, DMSO zero. An outline of the steps: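 MMTV-bla HeLa, beta-lactamase reporter; medium with 1% charcoal/dextran-stripped FBS; cpds up to 92 uM, 18 h, 37 C; CCF4 readout 460/530 nm; Hill fit → EC50, efficacy vs 0.1 uM dexamethasone = 100%.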
For orientation: Quantitative high-throughput screening tests each substance at several concentrations.

Assay [5] in a line: qHTS assay for small molecule antagonists of peroxisome proliferator-activated receptor delta signaling (AID 588535; active = well fitted inhibition curve with a large enough effect in the signal ratio, with a control signal flat, not every such curve was filed as active; the % refers to the signal ratio;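 for max response: cells co-treated with a PPAR-delta agonist as stimulator during compound exposure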). The conditions noted are these: HEK293T PPARd-UAS-bla, beta-lactamase FRET ratio, 18 h; 460 nm channel. The method in brief: (§1)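 Compounds tested in titration on PPAR-delta-UAS-bla HEK293T cells grown in charcoal/dextran-stripped serum (2%); beta-lactamase activity read via CCF4 emission at 460 and 530 nm.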

Assay [6] has as its target Peroxisome proliferator-activated receptor delta (Homo sapiens) (UniProt Q03181). Described as above. An outline of the steps:
as §1

The target in assay [7] is ATP-dependent 6-phosphofructokinase (Trypanosoma brucei brucei) (UniProt O15648). Description: qHTS Assay to Find Inhibitors of T. brucei phosphofructokinase: hit validation (AID 492961).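 Note: luminescence reports ADP formed as PFK phosphorylates fructose-6-phosphate with ATP; % is set by controls: 0 for no effect and ±100 for the full control effect.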 An outline of the steps: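 PFK 1.25 nM, F6P 0.5 mM, ATP 0.1 mM, MgCl2 5 mM, 0.1 M TEA pH 8.0, Tween20 0.01%, BSA 0.1%; 45 min RT. ADP-Glo two-step detection, luminescence. qHTS titration; curve fitting with curve-class categorization.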

A short description of assay [8]: qHTS profiling for inhibitors of Plasmodium falciparum proliferation (AID 504749).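 Note: 0% = DMSO vehicle and full inhibition = artemisinin control; nearly all actives have a fitted effect of over 60% in size.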 The note with it: P. falciparum in erythrocytes, SYBR Green DNA, 72 h, at 28.7 µM (top of the series). The method in brief: (§2)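 Fluorescence of SYBR Green-bound parasite DNA, read at 485/535 nm, served as the growth measure. Infected erythrocytes were cultured with compound 72 h; artemisinin (0.29 uM) and DMSO wells defined the normalization range.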

A further assay relates to CP192. Described as above. The conditions noted are these: P. falciparum in erythrocytes, SYBR Green DNA, 72 h; series mostly up to 28.7 µM. The method in brief:
as §2

The test system of another assay is CP194. The assay is described as above. The conditions noted are these: P. falciparum in erythrocytes, SYBR Green DNA, 72 h; series mostly up to 28.7 µM. An outline of the steps:
as §2

Another assay relates to CP291. The assay is described as above. The note with it: P. falciparum in erythrocytes, SYBR Green DNA, 72 h; series mostly up to 28.7 µM. An outline of the steps:
as §2

In the next assay the test system is W2. The assay is described as above. The note with it: P. falciparum in erythrocytes, SYBR Green DNA, 72 h; series mostly up to 28.7 µM. An outline of the steps:
as §2

The nature of assay [9]: Cell Viability - BJ (AID 421; calls by dose curve;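 note: potency is the fitted concentration of half-maximal effect; cells exposed to compound for 40 hours at 37 °C before readout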). The conditions noted are these: BJ fibroblast viability, qHTS. An outline of the steps: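 Luminescent ATP signal (CellTiter-Glo, 20 min at room temperature) served as the read-out of viable BJ cells after 40 hours of compound treatment. Responses were scaled between DMSO and 100 uM tamoxifen, and AC50 values were obtained by Hill modeling.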

Assay [10] in a line: Cell Viability - SH-SY5Y (AID 544).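 Note: 0% = DMSO alone and -100% = 100 µM tamoxifen; nearly all actives have a fitted effect of over 55% in size.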 An outline of the steps: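 Quantitative HTS in SH-SY5Y neuroblastoma cells, 40 hr treatment at 37 °C, ATP content by luciferase luminescence; AC50 from Hill fits.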
The nature of assay [11]: MultiTox-Fluor Cytotoxicity Assay - LYMP1-002 - Dead Cells (AID 960).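 Note: 0% = DMSO and 100% = tetraoctylammonium bromide; nearly all actives have a fitted effect of over 60% in size.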 An outline of the steps: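 Concentration-dependent increases in membrane-leaked protease activity are quantified in LYMP1-002 cells after 16 hr treatment; values are normalized against DMSO and tetraoctylammonium bromide (15 uM) controls and AC50 derived by Hill modeling.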
Assay [12] deals with Bile acid receptor (Homo sapiens) (UniProt Q96RI1). Nature of the assay: qHTS assay for small molecule antagonists of farnesoid X receptor signaling (AID 588526; calls by dose curve; note: % is set by controls: 0 for no effect and ±100 for the full control effect). The method in brief: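 Concentration-response titrations were fitted to the Hill equation for half-maximal inhibition and maximal response, with data normalised to 50 uM chenodeoxycholic acid and DMSO control wells. Cells: FXR-UAS-bla HEK293T, dialyzed FBS.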

Assay [13] addresses Tumor necrosis factor (Homo sapiens) (UniProt P01375). Description: qHTS assay to identify small molecules that stimulate Tumor Necrosis Factor-alpha (TNF-alpha) secretion (AID 651757; active = well fitted curve in the direction sought with a large enough effect in the signal ratio; the % refers to the signal ratio; note: 0% is about no effect). An outline of the steps: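 Using 3000 THP-1 cells per well, compounds and controls were applied for 17 hrs at 37 C. Detection followed with two labeled anti-TNF-alpha antibodies (cryptate donor, XL665 acceptor) for 3 hr at room temperature, measured by TR-FRET.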

Assay [14] is described as follows: Cell Viability - MRC5 (AID 434; calls by dose curve;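 note: potency is the fitted concentration of half-maximal effect; cells exposed to compound for 40 hours at 37 °C; potency reflects cytotoxicity seen as loss of intracellular ATP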). The note with it: MRC5 lung fibroblast viability, qHTS. An outline of the steps:
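Decrease in intracellular ATP, quantified by luciferase light output, reflects compound toxicity toward MRC5 cells exposed for 40 hr in complete culture medium. Concentration-response curves, scaled between DMSO and 100 uM tamoxifen, gave AC50 values.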

A short description of assay [15]: Cell Viability - NIH 3T3 (AID 541).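 Note: plate controls were DMSO alone for no effect and tamoxifen positive control for full effect; nearly all actives have a fitted effect of over 25% in size.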 The note with it: NIH 3T3 cell viability, qHTS; activity change, negative = cytotoxicity: at 92.2 µM (top of the series). The method in brief:
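In this cytotoxicity screen, acute toxicity is scored as an ATP drop measured by CellTiter-Glo in NIH 3T3 fibroblasts following a 40 hr, 37 °C incubation with compound.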

The nature of assay [16]: qHTS assay to identify small molecules that stimulate interleukin-8 (IL-8) secretion (AID 651758; active = well fitted activation curve with a large enough effect in the signal ratio; the % refers to the signal ratio; note: potency is the fitted concentration of half-maximal effect; for activation: 0% is about no effect). An outline of the steps:
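Quantitative HTS in THP-1 monocytic cells at 2000 cells per well, with 16 hrs compound incubation at 37 C. IL-8 in the medium was then quantified by HTRF immunoassay, read after 1-3 hrs at room temperature.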

The structures appear in SMILES notation. “And” between values parts separate entries of the source, which are not always exact repeats. Identical values can stand only once. Records with an inconclusive call do not appear. The source made the active and inactive calls. Unless noted, calls come from the whole dose curve; as a rule, active = well fitted curve in the direction sought with a large enough effect; inconclusive = small, poorly fitted or top-dose-only effect, or another doubt; inactive = no such curve, though single readings can be large; an effect the other way counts as inactive or inconclusive.

Chain of Bile acid receptor (Homo sapiens) (Q96RI1 whole entry, looked up): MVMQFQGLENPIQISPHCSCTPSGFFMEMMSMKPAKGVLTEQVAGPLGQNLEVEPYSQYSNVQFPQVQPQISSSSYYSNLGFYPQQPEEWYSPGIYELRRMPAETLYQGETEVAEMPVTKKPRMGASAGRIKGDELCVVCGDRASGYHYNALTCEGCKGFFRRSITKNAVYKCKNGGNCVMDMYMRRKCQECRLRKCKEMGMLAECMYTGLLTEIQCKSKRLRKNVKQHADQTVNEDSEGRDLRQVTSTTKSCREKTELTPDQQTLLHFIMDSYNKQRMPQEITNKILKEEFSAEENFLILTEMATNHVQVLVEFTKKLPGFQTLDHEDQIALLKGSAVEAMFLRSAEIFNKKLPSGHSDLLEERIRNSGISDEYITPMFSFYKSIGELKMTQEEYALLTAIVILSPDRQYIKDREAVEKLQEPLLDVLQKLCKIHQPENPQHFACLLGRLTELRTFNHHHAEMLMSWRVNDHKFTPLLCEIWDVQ
Chain of Peroxisome proliferator-activated receptor delta (Homo sapiens) (Q03181 whole entry, looked up): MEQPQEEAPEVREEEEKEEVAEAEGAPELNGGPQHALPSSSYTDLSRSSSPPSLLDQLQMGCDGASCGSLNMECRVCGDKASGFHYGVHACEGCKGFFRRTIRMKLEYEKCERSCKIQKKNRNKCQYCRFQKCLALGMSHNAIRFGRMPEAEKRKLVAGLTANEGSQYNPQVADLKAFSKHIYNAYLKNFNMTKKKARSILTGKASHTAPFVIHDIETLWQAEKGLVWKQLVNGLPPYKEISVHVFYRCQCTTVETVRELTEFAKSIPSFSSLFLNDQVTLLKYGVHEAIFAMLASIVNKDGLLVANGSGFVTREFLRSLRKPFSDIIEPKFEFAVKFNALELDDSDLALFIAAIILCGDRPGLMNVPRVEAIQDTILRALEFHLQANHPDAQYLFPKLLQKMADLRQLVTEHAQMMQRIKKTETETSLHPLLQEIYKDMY
Chain of Glucocorticoid receptor (Homo sapiens) (P04150 whole entry, looked up): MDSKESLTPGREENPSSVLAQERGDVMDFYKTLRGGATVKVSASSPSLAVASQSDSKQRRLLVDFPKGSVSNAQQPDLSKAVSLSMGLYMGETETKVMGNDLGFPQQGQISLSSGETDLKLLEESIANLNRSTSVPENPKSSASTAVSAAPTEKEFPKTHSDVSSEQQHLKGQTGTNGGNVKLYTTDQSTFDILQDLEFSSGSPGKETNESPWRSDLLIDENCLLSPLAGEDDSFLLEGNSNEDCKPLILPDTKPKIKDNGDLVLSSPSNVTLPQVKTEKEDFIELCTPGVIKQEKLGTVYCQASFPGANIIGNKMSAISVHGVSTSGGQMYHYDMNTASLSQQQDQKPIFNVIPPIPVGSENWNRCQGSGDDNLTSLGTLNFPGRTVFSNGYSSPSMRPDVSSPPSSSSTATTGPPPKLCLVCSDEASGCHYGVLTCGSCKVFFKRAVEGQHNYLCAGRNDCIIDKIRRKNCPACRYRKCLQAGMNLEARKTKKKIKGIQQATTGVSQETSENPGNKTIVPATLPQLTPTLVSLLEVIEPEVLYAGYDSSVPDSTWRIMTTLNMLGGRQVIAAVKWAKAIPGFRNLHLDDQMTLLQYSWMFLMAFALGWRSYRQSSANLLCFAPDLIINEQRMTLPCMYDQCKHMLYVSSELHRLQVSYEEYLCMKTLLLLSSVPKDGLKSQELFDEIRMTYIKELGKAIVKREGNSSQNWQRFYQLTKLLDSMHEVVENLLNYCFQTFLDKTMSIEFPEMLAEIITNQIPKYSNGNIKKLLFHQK
Chain of Tumor necrosis factor (Homo sapiens) (P01375 whole entry, looked up): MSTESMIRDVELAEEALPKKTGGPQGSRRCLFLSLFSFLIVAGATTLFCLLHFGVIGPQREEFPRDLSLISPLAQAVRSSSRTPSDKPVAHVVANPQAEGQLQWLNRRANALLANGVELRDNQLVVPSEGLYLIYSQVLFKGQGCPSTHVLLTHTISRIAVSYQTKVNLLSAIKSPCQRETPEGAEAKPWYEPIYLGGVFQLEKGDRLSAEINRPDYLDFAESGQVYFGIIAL
Chain of ATP-dependent 6-phosphofructokinase (Trypanosoma brucei brucei) (O15648 whole entry, looked up): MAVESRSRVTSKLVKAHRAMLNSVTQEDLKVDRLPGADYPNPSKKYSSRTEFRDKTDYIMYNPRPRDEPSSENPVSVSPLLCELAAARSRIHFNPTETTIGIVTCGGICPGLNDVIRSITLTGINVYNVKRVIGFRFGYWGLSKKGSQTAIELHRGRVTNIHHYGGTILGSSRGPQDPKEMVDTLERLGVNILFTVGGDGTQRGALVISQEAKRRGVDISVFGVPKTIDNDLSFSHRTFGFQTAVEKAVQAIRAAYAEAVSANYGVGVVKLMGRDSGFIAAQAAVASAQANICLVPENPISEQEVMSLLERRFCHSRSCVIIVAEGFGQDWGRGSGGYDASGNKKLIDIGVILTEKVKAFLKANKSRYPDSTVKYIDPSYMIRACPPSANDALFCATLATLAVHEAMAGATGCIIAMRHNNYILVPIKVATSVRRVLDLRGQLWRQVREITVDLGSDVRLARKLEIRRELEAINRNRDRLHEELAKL

In the case of `COc1cc(/C=C/c2ccccc2)oc(=O)c1`, the call in assay [1] and in assay [2] was inactive. For the same compound, the Potency result in assay [3] and in assay [6] was “inactive” in each case. Further, the activation in assay [4] is 1.13% (inactive). Besides, the max response in assay [5] is -19.2%.
For `CC(=O)OC1CC2CCC1(C)C2(C)C` (stereo not given), in [7], the compound was called inactive. In addition, the activity, negative = inhibition in [8] (parasite line A) was 6.76% (inactive); in assay [8] (parasite line B), 13.6% (inactive). Also, the Potency result in the assay on CP192, in the assay with CP194, in the assay on CP291 and in the assay on W2 was “inactive” each time.
`CCCCCCCCCCCCCC(=O)O`: the Potency in [9] is > 92 µM (inactive). In addition, the Potency entry in [10] and in [11] was “inactive” each time. Moreover, the call in [2], in assay [12] and in assay [13] was inactive. For the same compound, in [4], the activation is -3.49% (inactive) and -3.58% (inactive).
Consider `COc1ccc(/C=C/c2cc(OC)cc(=O)o2)cc1`, for which the Potency is > 92 µM (inactive) in assay [14] and 66.8 µM (active) in assay [16]. In assay [15], the Potency result was “inactive”. For the same compound, in assay [12], the call was inactive.
With `O=C(O)c1ccccc1`, the Potency in assay [9] was > 92 µM (inactive). Also, the Potency entry in assay [15], in assay [10] and in assay [11] was “inactive” each time. Further, the result in assay [13] was inactive.
For the compound `C=C(C)C1CC=C(C)C(O)C1` (stereo not given), the Potency in assay [9] and in [14] was > 92 µM (inactive) throughout. For the same compound, the Potency entry in [15] and in assay [10] was “inactive” throughout. In addition, the activation in assay [4] was 0.682% (inactive). The outcome in [13] was inactive.
Regarding `C=CC(C)(CCC=C(C)C)OC(C)=O` (stereo not given), in assay [12], the result was inactive. Moreover, the max response in assay [5] is -1.31%. For the same compound, the Potency entry in assay [6] was “inactive”.
With `C=CC(=C)CCC=C(C)C`, the Potency result in [15], in [10], in assay [6] and in assay [16] was “inactive” each time. For the same compound, the compound was classed as inactive in assay [1] and in assay [13]. For the same compound, in assay [5], the max response is -12.1%.
